ERAP1 inh – human ERAP1 aminopeptidase inhibitors, primary screen, biochemical, single point, plate reader; recombinant ERAP1, Leu-AMC fluorescence, 60 min; inhibition, % at 10.7 µM; 0.15% of 340,000 active; AID 652197, 2013;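 active = mean replicate inhibition of at least 30%, or all replicates individually reaching that 30% level; inactive = mean below 30% and not every replicate reaching it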;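 note: 0% = neutral control wells and 100% = L-leucinethiol positive control wells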
FGF22 binding – binders of human FGF22 protein, primary screen, FGF22 synaptogenesis inhibitor project, biophysical, thermal shift, single point | Fibroblast growth factor 22 (Homo sapiens), Q9HCT0 | recombinant FGF22 thermal shift, SYPRO orange fluorescence; percent of sucrose octasulfate shift, DMSO zero | activity (Tm shift, normalised), % at 9.99 µM | 1.5% of 340,000 active | AID 651658, 2012;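 active = mean Tm shift, scaled 0 neutral to 100 positive control, at about 1.3% or above, every replicate too, limit read from the data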
Target sequence (Q9HCT0 whole entry, looked up): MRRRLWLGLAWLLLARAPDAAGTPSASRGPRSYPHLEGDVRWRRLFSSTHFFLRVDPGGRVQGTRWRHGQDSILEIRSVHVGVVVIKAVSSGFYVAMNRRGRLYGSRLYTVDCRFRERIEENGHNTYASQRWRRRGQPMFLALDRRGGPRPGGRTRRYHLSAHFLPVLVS
Casp6 inh – human caspase-6 inhibitors, primary screen, biochemical, VEID-R110 fluorescence, single point, set 2; P55212; 0.53% of 350,000 active; purified caspase-6, Z-VEID-R110 cleavage fluorescence; inhibition, % at 12.5 µM;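 active = mean inhibition across replicates at least about 35%, with every replicate also reaching that limit, limit read from the data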;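 note: 0% = median of neutral control wells and 100% = no fluorescence left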
SIRT5 block – SIRT5 desuccinylase inhibitors, primary screen, biochemical, fluorescence imaging, single point, set 5; inhibition, % at 15 µM; 1.1% of 330,000 active; Purified SirT5, succinyl-peptide AMC, trypsin-coupled fluorescence; AID 652115, 2013; in the data active = inhibition above about 15%
Target sequence (Q9NXA8 whole entry, looked up): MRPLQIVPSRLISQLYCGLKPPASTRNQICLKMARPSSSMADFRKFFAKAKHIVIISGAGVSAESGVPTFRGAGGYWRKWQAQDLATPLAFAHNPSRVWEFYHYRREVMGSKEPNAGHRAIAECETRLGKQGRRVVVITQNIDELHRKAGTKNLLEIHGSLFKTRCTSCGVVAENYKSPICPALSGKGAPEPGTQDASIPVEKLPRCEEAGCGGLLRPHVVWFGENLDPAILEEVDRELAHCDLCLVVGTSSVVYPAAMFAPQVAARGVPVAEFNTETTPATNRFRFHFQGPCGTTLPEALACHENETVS
GSIS activator – GLuc luminescence reporter in INS-1E cells, primary screen for activators of glucose-dependent secretion of insulin. INS-1E GLuc reporter insulin secretion, 2-3 h. activation, % at 16.6 µM. 0.61% of 370,000 active. AID 743287, 2014;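 active = lowest replicate activation of at least 40%, so every replicate reaches that level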;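 note: 0% = median of neutral control wells and 100% = median of IBMX positive control wells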
Starred values were filed as active, the others as inactive. Compounds with a hit are over-represented: about 3.3% of the library has one in this group of screens.

Screening CN(C)S(=O)(=O)c1cccc(NC(=O)c2cccc(S(=O)(=O)N3CCCCCC3)c2)c1 returned ERAP1 inh 3, FGF22 binding 0, Casp6 inh -1, SIRT5 block -1 and GSIS activator -3.
C[C@H](CO)N1C[C@H](C)[C@H](CN(C)C(=O)Nc2ccc3c(c2)OCO3)OCCCC[C@H](C)Oc2ccc(NC(=O)Nc3ccccc3)cc2C1=O was read as ERAP1 inh -2, FGF22 binding 0, Casp6 inh 4, SIRT5 block 4 and GSIS activator -3.
Screening COc1ccccc1OCC(=O)Nc1sc2c(c1C(N)=O)CCC2 returned ERAP1 inh -2, FGF22 binding 0, Casp6 inh 29 and SIRT5 block 0.
For COc1ccccc1-c1ccc([C@@H]2[C@@H](C#N)N(C(=O)c3cccnc3)[C@@H]2CO)cc1 the results were ERAP1 inh -3, FGF22 binding 0, Casp6 inh 0, SIRT5 block 0 and GSIS activator -4.
O=C(Nc1ccccc1)c1ccccc1OCc1cccc([N+](=O)[O-])c1 was read as ERAP1 inh -2, FGF22 binding 0, Casp6 inh 36*, SIRT5 block -4 and GSIS activator 12.
Screening COc1ccccc1CCn1cnc(-c2ccc(Cl)cc2)c1CC(C)C returned ERAP1 inh -3, FGF22 binding 0, Casp6 inh 0 and GSIS activator 307*.
C[C@@H]1CN([C@H](C)CO)C(=O)c2cccc(NS(=O)(=O)c3ccc(F)cc3)c2O[C@@H]1CN(C)C(=O)Nc1ccccc1 was read as ERAP1 inh 1, FGF22 binding 0, SIRT5 block 5 and GSIS activator 7.
C[C@@H]1CN([C@H](C)CO)S(=O)(=O)c2ccc(C#CC3(O)CCCC3)cc2O[C@H]1CN(C)C(=O)c1cccnc1 was read as ERAP1 inh 3, FGF22 binding 0, Casp6 inh 0, SIRT5 block 27* and GSIS activator 33.
Screening CCN1C(=O)C(CC(=O)Nc2ccc(OC)cc2)N(Cc2cccs2)C1=S (centres undefined) returned ERAP1 inh 1, FGF22 binding 1, Casp6 inh 1, SIRT5 block -1 and GSIS activator -41.
`CN(C)C(=O)[C@H]1N[C@H]2c3ccc(-c4ccc(F)cc4)c(=O)n3C[C@H]2[C@@H]1CO` gave ERAP1 inh -1, FGF22 binding 0, Casp6 inh -2, SIRT5 block -20 and GSIS activator 2.
O=c1cc(-c2ccc(O)cc2)oc2c(-c3c(O)cc(O)c4c(=O)cc(-c5ccc(O)cc5)oc34)c(O)cc(O)c12 was read as ERAP1 inh 9, FGF22 binding 0 and Casp6 inh 11.
Screening CCOc1ccc(N2CC(O)(c3cccs3)[N+]3=C2CCCC3)cc1 (centres undefined) returned ERAP1 inh 0, FGF22 binding 0, Casp6 inh 9, SIRT5 block -3 and GSIS activator 9.
COc1ccc(C(=O)C2CCCN(C(=O)Cc3c(C)noc3C)C2)cc1OC (centres undefined) was read as ERAP1 inh -3, FGF22 binding 43*, Casp6 inh 4, SIRT5 block 0 and GSIS activator 4.
Screening O=C(O)CSc1c2c(nc3cc(C(=O)Nc4cccc(C(F)(F)F)c4)ccc13)CCC2 returned ERAP1 inh 0, FGF22 binding 0, Casp6 inh 79* and SIRT5 block 8.
Fc1ccc(-c2nnc3n2CCCCC3)cc1 was read as ERAP1 inh -6, FGF22 binding 0, Casp6 inh 1, SIRT5 block 17* and GSIS activator -7.
`COc1ccccc1/C=N/NC(=O)CCn1cnc2ccccc21` gave ERAP1 inh -3, FGF22 binding 44*, Casp6 inh 3, SIRT5 block 0 and GSIS activator 4.
`COc1ccc(/C=C2\SC(=S)NC2=O)cc1OS(=O)(=O)c1ccc(NC(C)=O)cc1` gave ERAP1 inh 12, FGF22 binding 0, Casp6 inh 40*, SIRT5 block 0 and GSIS activator -49.
`N#C/C(=C\Nc1ccccc1SC(F)(F)F)c1nc(-c2ccc(F)cc2)cs1` gave ERAP1 inh 2, FGF22 binding 0, Casp6 inh 1, SIRT5 block 19* and GSIS activator 17.
Screening CC(=O)N1CCN(C(=O)COc2ccccc2C(=O)Nc2ccccc2)CC1 returned ERAP1 inh 1, FGF22 binding 43*, Casp6 inh 8, SIRT5 block -3 and GSIS activator 0.
Screening COc1ccc(CCNC(=O)CCc2nc3ccccc3[nH]2)cc1OC returned FGF22 binding 0, Casp6 inh -1, SIRT5 block -3 and GSIS activator 90*.
For CCN1CCN(C(=O)/C=C/c2ccc(F)cc2)CC1 the results were FGF22 binding 0, Casp6 inh 3, SIRT5 block 18* and GSIS activator -10.
`O=C(NCCNc1ccc([N+](=O)[O-])cc1C(F)(F)F)c1ccccc1` gave ERAP1 inh 6, FGF22 binding 43*, Casp6 inh 0, SIRT5 block 1 and GSIS activator -22.
COc1ccc(S(=O)(=O)Nc2ccc3c(c2)C(=O)N([C@@H](C)CO)C[C@@H](C)[C@H](CN(C)Cc2ccncc2)OCCCC[C@H](C)O3)cc1 was read as ERAP1 inh -2, FGF22 binding -1, Casp6 inh -2, SIRT5 block 17* and GSIS activator -8.
For CCOC(=O)C1=C(C)Nc2ccccc2N/C1=N\S(=O)(=O)c1ccc(Cl)cc1 the results were ERAP1 inh -2, FGF22 binding 1, Casp6 inh -1, SIRT5 block 2 and GSIS activator -40.
`C[C@H](CO)N1C[C@H](C)[C@@H](CN(C)Cc2ccc(C(F)(F)F)cc2)Oc2ccc(NC(=O)Cc3ccccc3)cc2CC1=O` gave ERAP1 inh 4, FGF22 binding 0, Casp6 inh -5, SIRT5 block 16* and GSIS activator -33.
O=C1C=CC2(O[C@H](c3ccccc3)[C@@H](c3ccccc3)O2)[C@H](Sc2ccccc2O)C1 was read as ERAP1 inh 33*, FGF22 binding 0, Casp6 inh 7, SIRT5 block -9 and GSIS activator 26.
